Shown are actives, neighbours in structure and some others; about 10% of the full set was active somewhere.
Gal4-VP16 FLuc = counter-screen for ROR gamma inhibitors: Gal4-VP16 reporter | AID 2546 | Potency, µM (highest dose often 53.6 µM), inactives show at the highest dose activity, negative = inhibition, hits mostly inhibitors | 310,000 compounds, 3.5% hits | Drosophila S2 Gal4-VP16 UAS-luciferase, luminescence, 20 h;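 also: Gal4-VP16 expression switched on by copper sulfate through the metallothionein promoter; % is scaled to controls: 0 for no effect and ±100 for the full control effect; nearly all actives have a fitted effect of over 50% in size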
KB-V1 MDR tox = KB-V1 MDR subline cytotoxicity | KB-V1 MDR cells viability, CellTiter-Glo, 72 h | Potency, µM (titrated, usually from 46.1 µM), hits mostly cytotoxic | 400,000 compounds, 3.4% hits | AID 1347076; also: % is scaled to controls: 0 for no effect and ±100 for the full control effect; nearly all actives have a fitted effect of over 60% in size
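qHTS viability screen in drug-selected KB-V1 MDR cells: 72 h compound treatment at 37 degrees C, ATP luminescence end point.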
RORgamma inh = ROR gamma (mouse) transcription inhibition | Potency, µM (titrated, usually from 53.6 µM), without a hit: at the top dose activity change, negative = inhibition, most hits filed as inhibitors | 310,000 compounds, 5.4% hits | Drosophila S2 Gal4-RORgamma UAS-luciferase reporter, 20 h; also: % is scaled to controls: 0 for no effect and ±100 for the full control effect; nearly all actives have a fitted effect of over 60% in size
Target sequence (P51450 whole entry, looked up, the tested form may be a part): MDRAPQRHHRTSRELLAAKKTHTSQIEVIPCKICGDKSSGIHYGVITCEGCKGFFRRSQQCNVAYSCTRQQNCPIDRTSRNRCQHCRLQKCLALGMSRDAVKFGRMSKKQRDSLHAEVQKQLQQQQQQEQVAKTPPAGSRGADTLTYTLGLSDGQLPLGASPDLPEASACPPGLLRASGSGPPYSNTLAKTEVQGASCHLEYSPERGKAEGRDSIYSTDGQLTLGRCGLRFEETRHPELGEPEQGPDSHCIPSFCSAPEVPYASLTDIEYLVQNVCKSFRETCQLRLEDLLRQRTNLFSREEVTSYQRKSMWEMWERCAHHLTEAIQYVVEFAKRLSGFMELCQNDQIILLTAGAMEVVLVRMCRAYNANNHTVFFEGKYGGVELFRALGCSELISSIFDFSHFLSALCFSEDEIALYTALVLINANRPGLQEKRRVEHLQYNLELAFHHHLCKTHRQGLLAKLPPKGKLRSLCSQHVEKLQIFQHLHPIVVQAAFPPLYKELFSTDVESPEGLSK
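Drosophila Schneider cells stably carrying a metallothionein-driven Gal4 DBD–ROR gamma fusion and a UAS-Photinus luciferase reporter were exposed to compound for 1 hr, then induced with copper sulfate (700 uM final) for 20 hr at ambient temperature before luminescence reading.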
KB-3-1 tox = KB-3-1 parental cell cytotoxicity | Potency, µM (highest dose often 46.1 µM), hits mostly cytotoxic | AID 1347075 | 400,000 compounds, 1.4% hits | KB-3-1 viability, CellTiter-Glo ATP luminescence, 72 h; also: % is scaled to controls: 0 for no effect and ±100 for the full control effect; nearly all actives have a fitted effect of over 60% in size
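Parental KB-3-1 viability, qHTS format: 72 h compound exposure, 37 °C; CellTiter-Glo; media-only wells and DMSO plates as controls; concentration-effect fits on corrected data.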
MCF10A rereplic = DNA re-replication induction in MCF 10a cells; MCF 10A DNA re-replication, Hoechst nuclear intensity, 48 h; Potency, µM (titrated, usually from 46.1 µM), inactives show top-dose activity, positive = re-replication, most hits filed as activators; 350,000 compounds, 2.9% hits; AID 624296; also: % of control where 0% means no effect; nearly all actives have a fitted effect of over 50% in size
SW480 rereplic = induces DNA re-replication in SW480 colon adenocarcinoma cells. AID 624297. SW480 DNA re-replication, Hoechst DNA content imaging, 48 h. 340,000 compounds, 1.8% hits. Potency, µM (titrated, usually from 46.1 µM), inactives show at the highest dose re-replication activation, usual class: activators; also: % of control where 0% means no effect; nearly all actives have a fitted effect of over 55% in size
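Image-based DNA-content assay: after two days of treatment, nuclei were labelled with the DNA dye Hoechst and imaged, and hits were compounds raising the count of nuclei showing high fluorescence intensity.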
* hit, by the source's call; i = inactive; ? = inconclusive; nt = no result shown; [ ] = remark or other dose. Calls follow the shape of the dose curve; as a rule, active = well fitted curve in the direction sought with a large enough effect; inconclusive = small, poorly fitted or top-dose-only effect, or another doubt; inactive = no such curve, though single readings can be large; an effect the other way counts as inactive or inconclusive. Potency is read from the fitted curve at half-maximal effect.

SMILES	Gal4-VP16 FLuc	KB-V1 MDR tox	RORgamma inh	KB-3-1 tox	MCF10A rereplic	SW480 rereplic
CN1C(=O)C(=Cc2ccccc2OCc2ccc(Cl)cc2)C(=O)N(C)C1=O	4%	i	-3%[10 µM]	i	0%	-3%
C(CCOCC1CO1)COCC1CO1 (stereo not drawn)	-4%	nt	3%	nt	nt	nt
C[C@]12CCC3=C4CCC(=O)C=C4CC[C@H]3C1CC[C@@H]2O (stereo partly drawn)	-9%	3.7µM*	-12%	10µM*	15%	-10%
CC(=O)O[C@@H]1CN2CCC1CC2	3%	nt	-4%	nt	nt	nt
CCOC(=O)[C@]1(C#N)[C@@H]2C=CC(C(C)=O)=CN2[C@@H](C(N)=O)[C@@H]1c1ccsc1	20µM*	i	29%	i	-1%	-10%
Cc1cc(C)c(C(=O)CN2CCOCC2)c(C)c1	?	i	-44%	i	8.2µM*	9.2µM*
CC1=CC[C@@H]2[C@@H](C1)c1c(O)cc(CC#CCCCNS(C)(=O)=O)cc1OC2(C)C	?	nt	21%	nt	nt	nt
CC[C@@H]1CN2CCc3cc(OC)c(OC)cc3[C@@H]2C[C@@H]1C[C@H]1NCCc2cc(OC)c(OC)cc21	-95%	nt	1.1µM*	nt	nt	nt
COCCOC(=O)c1c(N)n(Cc2ccc(OC)cc2)c2nc3ccccc3nc12	0%	i	-11%	i	5%	20%
O=C1CN=C(c2ccccc2)c2cc(Cl)ccc2N1Cc1ccc(Cl)cc1	nt	15µM*	nt	?	nt	nt
O=C(O)c1ccc(-[n+]2c(-c3ccccc3)cc(-c3ccccc3)cc2-c2ccccc2)cc1	nt	i	nt	i	-5%	-8%
CNc1cc(Cl)c2nonc2c1[N+](=O)[O-]	3.5µM*	?	1µM*	?	?	-137%
CC(=O)C1CCC2C3CCC4CC(O)CCC4(C)C3CC(O)C12C (stereo not drawn)	17%	nt	-28%	nt	nt	nt
COc1cc([N+](=O)[O-])cc([N+](=O)[O-])c1N	nt	i	nt	i	nt	nt
Cc1ccc2c(c1)C1CN(C)CCC1N2C(=O)c1cn(-c2ccccc2)nc1-c1ccccc1 (stereo not drawn)	-18%	i	?	i	21µM*	?
CN(C)CCC=C1c2ccccc2CCc2ccccc21	9%	21µM*	26%	i	?	?
Oc1c(Cl)cccc1Cc1cc(Cl)cc(Cl)c1O	nt	?	nt	?	12µM*	1%
Cc1cccc(N2C(=O)NC(=O)/C(=C\c3cccn3-c3ccc(Cl)cc3)C2=O)c1	?	18µM*	?	?	?	?
C[C@]12[C@H](O)CC3C(CC[C@@H]4C[C@@H](O)CC[C@]34C)[C@@]1(O)CC[C@@H]2C1=CC(=O)OC1 (stereo partly drawn)	-3%	nt	-7%	nt	nt	nt
Cn1nc(-c2ccccc2)nc2c(=O)n(C)c(=O)nc1-2	nt	5.8µM*	nt	4.6µM*	nt	nt
OCCBr	-3%	nt	4%	nt	nt	nt
COc1cccc([C@@]2(O)CCCCC2CN(C)C)c1 (stereo partly drawn)	-2%	nt	-3%	nt	nt	nt
C[C@H]1CCC/C=C/C2C[C@H](O)CC2[C@H](O)/C=C/C(=O)O1 (stereo partly drawn)	-28%	0.41µM*	0%	0.026µM*	0.26µM*	?
Cc1cccc(-n2c(O)c(/C=N/NC(=O)c3ccncc3)c(=O)[nH]c2=O)c1	-10%	i	35µM*	i	?	?

Screening data from PubChem BioAssay.
